Results filed as inconclusive are left out. Active and inactive are the calls of the source. Unless noted, the call rests on the fitted dose curve; in most records, active means well fitted curve in the direction sought with a large enough effect; inconclusive means small, poorly fitted or top-dose-only effect, or another doubt; inactive means no such curve, though single readings can be large; an effect the other way counts as inactive or inconclusive.
How the values were obtained:
[1] = NFAT Signaling Pathway (AID 444; active means well fitted curve in either direction with a large enough effect, not every such curve was filed as active;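 further: carbachol stimulus at about its EC50 of 1 µM final; on the % scale 0 is the no-effect control and ±100 the full control effect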); conditions: Jurkat NFAT-bla M1, carbachol, beta-lactamase ratio, 5 h; at 38 µM (top of the series)
How it was run: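 Jurkat cells carrying an NFAT-driven β-lactamase reporter and co-transfected muscarinic M1 receptor were treated with compound plus carbachol (1 uM final, an EC50 level) for 5 h at 37 °C. CCF4 loading followed for 1 h at RT; 460/530 nm ratio gave %activity.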

[2] = biological target: Glucocorticoid receptor (Homo sapiens) (UniProt P04150); experiment: GR-GFP Redistribution (AID 450;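 active means compounds whose dose series gives a full or clear partial fitted curve of increased nuclear translocation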; further: potency means the concentration at half of the fitted maximal effect); conditions: U2OS GR-GFP nuclear translocation, laser cytometry, 2 h
[3] = biological target: Glucocorticoid receptor (Homo sapiens) (UniProt P04150); experiment: GR-EFC Redistribution (AID 451; calls by dose curve; further: potency means the concentration at half of the fitted maximal effect); conditions: CHO-K1 GR-EFC translocation, beta-gal luminescence, 2 h
How it was run: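 CHO-K1 cells stably expressing nuclear-localized β-gal enzyme acceptor and GR fused C-terminally to the enzyme donor fragment; ligand-driven nuclear translocation restores β-gal by complementation. Compounds titrated up to 46 uM final, 2 h at 37 °C; luminescence read.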

[4] = biological target: 3',5'-cyclic-AMP phosphodiesterase 4B (Homo sapiens) (UniProt Q07343); experiment: qHTS Assay for Inhibitors of PDE-IV (AID 607; active means well fitted activation curve with a large enough effect in the main read-out, with a control signal flat, not every such curve was filed as active; further: % of control where 0% means no effect); conditions: HEK293 ACTOne CNG channel cells, membrane potential fluorescence; series mostly up to 22.9 µM
How it was run: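 Live HEK293 cells with a modified cyclic nucleotide-gated (CNG) channel report intracellular cAMP via membrane-potential dye fluorescence (ex 535/em 590 nm). Endogenous PDE-IV was targeted. Compounds were tested at up to 22.9 uM final; RO 20-1724 100 uM served as control.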

[5] = biological target: Guanine nucleotide-binding protein G(i) subunit alpha-1 (Homo sapiens) (UniProt P63096); experiment: qHTS Assay for Inhibitors of RGS12 GoLoco Motif Activity (Green Fluorophore) (AID 879); conditions: Galphai1/FITC-RGS12 GoLoco peptide, fluorescence polarization; series mostly up to 57.1 µM;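 further: 0% = labeled peptide with Gαi1 and full inhibition = labeled peptide alone without protein; negative values mean loss of peptide binding seen as reduced polarization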
How it was run: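 Fluorescence polarization assay: 50 nM Gαi1 with 10 nM FITC-labeled RGS12 GoLoco peptide in 10 mM Tris pH 7.5, 150 mM NaCl, 0.1 mM GDP, 0.05% NP40, 10 min at room temperature with compound.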

[6] = qHTS Assay for Identification of Small Molecule Agonists for Thrombopoietin (TPO) Signaling Pathway (AID 917); conditions: TPO signaling pathway reporter cells, agonist qHTS; series mostly up to 38.5 µM; further: on the % scale 0 is the no-effect control and ±100 the full control effect
How it was run: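 We measured Glycoprotein IIb promoter–luciferase output in IL-3-starved Ba/F3 murine cells expressing the human TPO receptor after 24 hrs at 37 C with compounds and 26 pM TPO.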

[7] = biological target: Muscarinic acetylcholine receptor M1 (Rattus norvegicus) (UniProt P08482); experiment: qHTS Assay for Antagonists of Acetylcholine Muscarinic M1 Receptor: Kinetic Measurement of Intracellular Calcium Response (AID 943); conditions: M1-expressing cells, kinetic intracellular calcium fluorescence; series mostly up to 35.3 µM;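 further: Fluo-4 calcium signal as peak divided by basal fluorescence over 4 min; nearly all actives have a fitted effect of over 75% in size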
How it was run: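 Rat M1-CHO cells, 2000/well, overnight → Fluo-4 no-wash dye with probenecid, 1 h 37C → compound 10 min, room temp → basal read 6 s → carbachol EC80 (100 nM) → 4 min kinetic read; peak/basal.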

[8] = biological target: Muscarinic acetylcholine receptor M1 (Rattus norvegicus) (UniProt P08482); experiment: qHTS Assay for Antagonists of Acetylcholine Muscarinic M1 Receptor: Measurement of IP-One Response (AID 944); conditions: CHO-M1 cells, IP-One HTRF, antagonist mode; series mostly up to 46.1 µM; further: nearly all actives have a fitted effect of over 75% in size
How it was run: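 M1-CHO (rat), 2000 cells/well, overnight recovery; cpd 10 min; carbachol EC80 (200 nM), 30 min, HEPES buffer + 50 mM LiCl pH 7.4; IP-One HTRF, Ex 337, Em 620/665 nm.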

[9] = biological target: Pyruvate kinase (Leishmania mexicana) (UniProt Q27686); experiment: qHTS Validation Assay for Inhibitors of Leishmania Mexicana Pyruvate Kinase (AID 945);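 further: 0% = DMSO only neutral control wells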; conditions: purified L. mexicana pyruvate kinase, enzyme activity, E451W mutant enzyme; series mostly up to 57.5 µM
How it was run: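 An endpoint luciferase assay: 0.2 nM LmPYK E451W turns over 0.5 mM PEP with 0.1 mM ADP for 1 h at room temperature, pH 7.2, before PKLight addition. Values are normalized to DMSO-only wells.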

[10] = biological target: Alpha-galactosidase (Coffea arabica) (UniProt Q42656); experiment: Counterscreen for Glucocerebrosidase Inhibitors: qHTS Assay for Coffee Bean alpha-Galactosidase at pH 4.5 (AID 957); conditions: purified coffee bean alpha-galactosidase, fluorogenic substrate; series mostly up to 76.9 µM;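 further: plate controls were enzyme alone for no effect and no enzyme for full effect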
How it was run: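 Coffee bean alpha-galactosidase 2 nM, substrate 4-MU-alpha-Gal 80 uM, pH 4.5 citrate/Tween-20, 20 min RT. Cpd titration 0.7 nM–77 uM. Stop pH 10, fluorescence 365/440 nm; Hill-equation AC50.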

[11] = biological target: Alpha-galactosidase A (Homo sapiens) (UniProt P06280); experiment: Counterscreen for Glucocerebrosidase Inhibitors: qHTS Assay for Human alpha-Galactosidase at pH 4.5 (AID 992); conditions: purified enzyme, fluorogenic substrate; series mostly up to 76.9 µM; further: 0% is about no effect
How it was run: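 Read-out is 4-methylumbelliferone fluorescence (365 nm excitation, 440 nm emission) after a pH 10 NaOH/glycine stop. Reactions held 2 nM enzyme and 80 uM substrate at pH 4.5 for 20 min at room temperature.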

[12] = biological target: Alpha-galactosidase (Coffea arabica) (UniProt Q42656); experiment: Counterscreen for Glucocerebrosidase Inhibitors: qHTS Assay for Coffee Bean alpha-Galactosidase at pH 5.9 (AID 998); conditions: coffee bean alpha-galactosidase enzyme assay; series mostly up to 76.9 µM;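 further: plate controls were uninhibited enzyme for no effect and no-enzyme basal signal for full effect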
How it was run: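 Green coffee bean enzyme (2 nM final) was incubated with compounds (0.7 nM–77 uM) and 4-methylumbelliferyl alpha-D-galactopyranoside (80 uM) in citrate buffer pH 5.9, 20 min at room temperature. High-pH stop; fluorescence 365/440 nm; AC50 from Hill fits.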

[13] = Validation of Assay for Modulators of Lamin A Splicing (AID 1459; active means well fitted curve in the direction sought with a large enough effect in the signal ratio; the % refers to the signal ratio;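 further: cells exposed to compound for two days before reading; 0% is about no effect; ratio rise marks activators and ratio drop marks inhibitors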); conditions: Lamin A splicing dual RFP/GFP fluorescence reporter; series mostly up to 9.22 µM
How it was run: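 Splicing correction is reported by an EGFP-containing lamin A minigene in stably transfected S3 HeLa cells, while DsRed2 controls for viability and nonspecific signal. Cells are exposed to compounds for 48 hrs before the GFP over RFP ratio is taken.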

[14] = Counterscreen for APE1 Inhibitors: Fluorescent Dye Displacement Validation Assay (AID 1707); conditions: fluorescent dye displacement from DNA; series mostly up to 57.1 µM;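 further: plate controls were ThO with dsDNA and no compound for no effect and ThO without dsDNA for full effect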
How it was run: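 ThO 250 nM + dsDNA 50 nM (THF abasic site, 5'-TAMRA), Tris-HCl pH7.5/50mM NaCl/2 mM MgCl2/0.01% Tween-20; compounds pin-transferred; ex 480/em 540 nm endpoint. Neutral = no compound; no-DNA ThO wells = negative control.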

[15] = biological target: Endonuclease 4 (Escherichia coli (strain K12)) (UniProt P0A6C1); experiment: Counterscreen for APE1 Inhibitors: qHTS Validation Assay for Inhibitors of Endonuclease IV (AID 1708); further: on the % scale 0 is the no-effect control and ±100 the full control effect; conditions: E. coli endonuclease IV, DNA cleavage fluorescence; series mostly up to 57.1 µM
How it was run: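 Concentration-response counterscreen run identically to the APE1 assay: 15 min room-temperature preincubation of 2 nM enzyme with compound, reaction started with 50 nM quenched abasic DNA, progress taken from kinetic fluorescence.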

[16] = qHTS for differential inhibitors of proliferation of Plasmodium falciparum line 7G8 (AID 1815); conditions: Plasmodium falciparum 7G8 proliferation inhibition; series mostly up to 28.7 µM;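 further: parasite growth measured after three days of incubation; plate controls were vehicle wells for no effect and reference inhibitor wells for full effect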
[17] = qHTS for differential inhibitors of proliferation of Plasmodium falciparum line GB4 (AID 1816); conditions: Potency: Plasmodium falciparum GB4 proliferation inhibition; series mostly up to 28.7 µM;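 further: parasite growth measured after 72 h incubation; 0% = vehicle DMSO and -100% = reference inhibitor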

Chain of Glucocorticoid receptor (Homo sapiens) (P04150 whole entry, looked up, the tested form may be a part): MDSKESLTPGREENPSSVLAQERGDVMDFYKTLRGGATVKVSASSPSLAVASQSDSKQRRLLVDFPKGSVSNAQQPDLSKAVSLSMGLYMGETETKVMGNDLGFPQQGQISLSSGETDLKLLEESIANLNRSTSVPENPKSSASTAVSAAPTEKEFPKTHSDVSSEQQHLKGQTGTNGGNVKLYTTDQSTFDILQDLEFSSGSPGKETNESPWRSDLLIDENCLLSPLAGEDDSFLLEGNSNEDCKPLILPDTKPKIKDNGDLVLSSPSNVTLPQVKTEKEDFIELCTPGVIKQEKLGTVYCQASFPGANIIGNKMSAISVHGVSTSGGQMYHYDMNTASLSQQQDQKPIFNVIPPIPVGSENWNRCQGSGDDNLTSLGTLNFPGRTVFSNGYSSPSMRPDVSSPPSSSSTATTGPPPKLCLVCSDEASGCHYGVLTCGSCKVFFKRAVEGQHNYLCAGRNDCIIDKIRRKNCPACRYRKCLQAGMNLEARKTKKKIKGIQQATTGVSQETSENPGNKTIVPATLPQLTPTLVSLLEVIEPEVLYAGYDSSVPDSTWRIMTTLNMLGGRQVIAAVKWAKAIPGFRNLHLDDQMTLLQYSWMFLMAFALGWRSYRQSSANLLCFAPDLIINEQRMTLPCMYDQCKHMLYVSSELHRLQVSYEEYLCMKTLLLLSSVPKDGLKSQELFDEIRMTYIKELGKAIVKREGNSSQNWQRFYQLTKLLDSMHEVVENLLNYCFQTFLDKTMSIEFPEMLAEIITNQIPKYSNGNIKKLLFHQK
Chain of Alpha-galactosidase (Coffea arabica) (Q42656 whole entry, looked up): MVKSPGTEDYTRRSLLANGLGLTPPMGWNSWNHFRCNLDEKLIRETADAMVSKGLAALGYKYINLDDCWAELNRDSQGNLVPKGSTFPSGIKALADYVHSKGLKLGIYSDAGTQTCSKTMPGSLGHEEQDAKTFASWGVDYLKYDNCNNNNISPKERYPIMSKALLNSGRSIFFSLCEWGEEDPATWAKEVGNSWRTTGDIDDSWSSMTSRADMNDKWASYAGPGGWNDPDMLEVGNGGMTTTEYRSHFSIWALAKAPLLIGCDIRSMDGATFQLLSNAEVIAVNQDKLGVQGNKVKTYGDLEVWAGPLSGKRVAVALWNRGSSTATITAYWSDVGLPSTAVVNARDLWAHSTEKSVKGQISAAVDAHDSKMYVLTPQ
Chain of Muscarinic acetylcholine receptor M1 (Rattus norvegicus) (P08482 whole entry, looked up): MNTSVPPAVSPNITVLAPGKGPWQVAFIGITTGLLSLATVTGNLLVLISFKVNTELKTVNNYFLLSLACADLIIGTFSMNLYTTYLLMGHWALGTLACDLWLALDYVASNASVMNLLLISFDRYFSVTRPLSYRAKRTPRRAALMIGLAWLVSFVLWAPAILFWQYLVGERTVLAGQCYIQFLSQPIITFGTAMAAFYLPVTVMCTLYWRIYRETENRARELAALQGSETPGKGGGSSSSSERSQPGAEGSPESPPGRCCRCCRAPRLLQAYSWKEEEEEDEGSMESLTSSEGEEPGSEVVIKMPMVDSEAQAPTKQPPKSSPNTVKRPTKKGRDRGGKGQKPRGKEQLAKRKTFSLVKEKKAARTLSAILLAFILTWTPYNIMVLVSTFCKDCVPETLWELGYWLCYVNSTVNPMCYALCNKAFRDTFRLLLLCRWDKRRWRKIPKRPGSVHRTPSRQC
Chain of 3',5'-cyclic-AMP phosphodiesterase 4B (Homo sapiens) (Q07343 whole entry, looked up): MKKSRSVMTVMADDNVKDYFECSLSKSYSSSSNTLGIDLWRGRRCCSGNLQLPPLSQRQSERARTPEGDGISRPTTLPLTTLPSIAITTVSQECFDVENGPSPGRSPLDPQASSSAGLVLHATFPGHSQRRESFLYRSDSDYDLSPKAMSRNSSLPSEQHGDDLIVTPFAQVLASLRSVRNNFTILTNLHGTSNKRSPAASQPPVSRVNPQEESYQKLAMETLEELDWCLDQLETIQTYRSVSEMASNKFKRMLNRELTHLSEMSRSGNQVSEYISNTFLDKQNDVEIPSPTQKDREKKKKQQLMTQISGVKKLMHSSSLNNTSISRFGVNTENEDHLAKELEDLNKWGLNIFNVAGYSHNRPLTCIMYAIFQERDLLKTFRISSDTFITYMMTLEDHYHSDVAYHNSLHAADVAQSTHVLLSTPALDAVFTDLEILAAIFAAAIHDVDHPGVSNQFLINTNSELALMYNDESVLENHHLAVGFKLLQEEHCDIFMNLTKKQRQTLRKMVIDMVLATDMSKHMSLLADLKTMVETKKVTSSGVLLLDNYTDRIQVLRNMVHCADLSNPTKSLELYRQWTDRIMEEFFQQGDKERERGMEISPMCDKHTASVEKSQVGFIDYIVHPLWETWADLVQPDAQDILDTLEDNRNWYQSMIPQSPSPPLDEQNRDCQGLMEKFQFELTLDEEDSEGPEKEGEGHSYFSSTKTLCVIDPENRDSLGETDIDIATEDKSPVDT
Chain of Guanine nucleotide-binding protein G(i) subunit alpha-1 (Homo sapiens) (P63096 whole entry, looked up): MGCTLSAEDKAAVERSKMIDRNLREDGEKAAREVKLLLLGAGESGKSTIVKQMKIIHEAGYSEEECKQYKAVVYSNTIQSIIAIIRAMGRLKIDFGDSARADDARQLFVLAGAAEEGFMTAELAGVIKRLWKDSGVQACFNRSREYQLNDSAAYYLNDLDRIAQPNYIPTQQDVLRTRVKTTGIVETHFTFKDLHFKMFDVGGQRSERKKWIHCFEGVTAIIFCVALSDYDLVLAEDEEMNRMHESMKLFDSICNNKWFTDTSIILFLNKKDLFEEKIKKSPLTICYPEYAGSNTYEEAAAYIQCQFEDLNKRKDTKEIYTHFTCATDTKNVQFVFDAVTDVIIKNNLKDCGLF
Chain of Pyruvate kinase (Leishmania mexicana) (Q27686 2-499 E452W): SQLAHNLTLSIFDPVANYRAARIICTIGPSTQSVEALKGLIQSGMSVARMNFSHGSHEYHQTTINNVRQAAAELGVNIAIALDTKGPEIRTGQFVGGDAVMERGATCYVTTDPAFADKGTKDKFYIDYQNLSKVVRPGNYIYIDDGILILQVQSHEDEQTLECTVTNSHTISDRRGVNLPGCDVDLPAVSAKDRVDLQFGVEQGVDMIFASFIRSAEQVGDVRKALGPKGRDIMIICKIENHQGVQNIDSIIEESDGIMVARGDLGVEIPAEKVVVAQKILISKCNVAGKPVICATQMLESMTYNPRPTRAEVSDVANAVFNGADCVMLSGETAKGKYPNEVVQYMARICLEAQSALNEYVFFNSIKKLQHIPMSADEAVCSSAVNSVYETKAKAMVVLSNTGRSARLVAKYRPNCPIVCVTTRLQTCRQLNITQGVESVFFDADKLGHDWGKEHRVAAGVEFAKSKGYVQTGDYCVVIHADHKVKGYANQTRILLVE
Chain of Alpha-galactosidase A (Homo sapiens) (P06280 whole entry, looked up): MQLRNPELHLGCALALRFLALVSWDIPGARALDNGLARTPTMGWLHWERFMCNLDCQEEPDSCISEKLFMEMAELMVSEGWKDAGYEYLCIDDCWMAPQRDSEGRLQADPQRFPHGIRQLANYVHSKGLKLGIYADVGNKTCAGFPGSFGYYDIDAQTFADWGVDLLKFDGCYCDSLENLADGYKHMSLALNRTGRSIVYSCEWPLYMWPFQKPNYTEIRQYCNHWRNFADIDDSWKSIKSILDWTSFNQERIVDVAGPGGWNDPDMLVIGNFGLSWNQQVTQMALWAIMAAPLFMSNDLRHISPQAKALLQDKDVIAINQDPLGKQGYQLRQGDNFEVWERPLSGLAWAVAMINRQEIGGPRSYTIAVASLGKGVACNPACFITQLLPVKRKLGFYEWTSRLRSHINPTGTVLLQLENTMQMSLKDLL

COc1ccc(CCN)cc1O
inactive: activity change, negative = inhibition [1] -3.06% | Potency [2] > 46 µM | Potency [3] > 46 µM | Potency [4] | outcome [5] | outcome [6] | Potency [7] | Potency [8] | outcome [9] | outcome [10] | outcome [11] | outcome [12] | outcome [13] | Potency [14] | outcome [15] | Potency [16] | Potency [17]

From PubChem BioAssay (NCATS)
